HCMV inh – blocks human cytomegalovirus replication. HFF cells, HCMV-luciferase reporter, 72 h; active compounds read low. activity change, negative = inhibition, % at 57.5 µM. 4.5% of 410,000 active. AID 1259415; in the data active = activity change below about -60%; inconclusive = no clear call, values can overlap the other calls; inactive = above about -39%
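Two-dose cell screen: HFF monolayers treated with compounds and infected with luciferase-expressing HCMV at 1 PFU/cell, 72 h at 37C, then lysed for luciferase measurement.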
VACV mCherry inh – vaccinia inhibition (mCherry reporter) | Vaccinia virus mCherry reporter infection, fluorescence | Potency, µM (top dose mostly 36.5 µM), for the others: at the top dose activity change, negative = inhibition, usual class: inhibitors | 0.63% of 310,000 active | AID 720579; calls by dose curve; tested in A549 cells; also: potency is read from the fitted curve at half-maximal effect; nearly all actives have a fitted effect of over 35% in size
VACV Venus inh – inhibitors of vaccinia virus (Venus reporter); Potency, µM (titrated, usually from 36.5 µM), without a hit: at the top dose activity change, negative = inhibition, usual class: inhibitors; Vaccinia virus Venus reporter expression, fluorescence; AID 720580; 0.46% of 330,000 active; calls by dose curve; tested in A549 cells; also: potency is read from the fitted curve at half-maximal effect; nearly all actives have a fitted effect of over 30% in size
FMDV antiviral – antivirals against foot and mouth disease virus; FMDV antiviral cell-based qHTS; Potency, µM (top dose mostly 57.9 µM), inactives show at the top dose activity change, negative = inhibition, most hits filed as inhibitors; 1.2% of 410,000 active; calls by dose curve; tested in HEK293T cells; also: read-out not given here; potency is read from the fitted curve at half-maximal effect; nearly all actives have a fitted effect of over 45% in size
Giardia FBPA inh-1 – blocks Giardia fructose-bisphosphate aldolase activity. A8B2U2. purified Giardia FBPA. Potency, µM (doses to about 59.6 µM), inactives show at the top dose activity, negative = inhibition, hits mostly inhibitors. 0.71% of 290,000 active. AID 2451; also: potency is read from the fitted curve at half-maximal effect; nearly all actives have a fitted effect of over 55% in size
Target sequence (A8B2U2 whole entry, looked up): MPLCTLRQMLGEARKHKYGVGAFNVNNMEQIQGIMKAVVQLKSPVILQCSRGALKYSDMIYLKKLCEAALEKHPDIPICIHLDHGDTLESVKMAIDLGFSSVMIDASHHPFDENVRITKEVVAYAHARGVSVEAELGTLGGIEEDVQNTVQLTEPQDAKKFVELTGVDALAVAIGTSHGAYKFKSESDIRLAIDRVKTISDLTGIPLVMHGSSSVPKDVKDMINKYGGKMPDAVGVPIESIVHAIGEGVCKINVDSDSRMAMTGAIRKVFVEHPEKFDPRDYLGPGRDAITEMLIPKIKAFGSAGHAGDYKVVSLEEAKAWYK
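40 nM FBPA preincubated 10 min at RT with compound (up to 57.5 uM final), then substrate plus GAPDH/TPI/NAD/arsenate coupling and diaphorase/resazurin added. Fluorescence read after 20 min at RT, 525/598 nm.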
HCV inhibitor – inhibitors of hepatitis C virus infection. Huh7.5.1 HCVcc-Cre infection, luciferase reporter, 44 h. 3.4% of 340,000 active. AID 651820. Potency, µM (doses to about 41.8 µM), without a hit: at the highest dose activity change, negative = inhibition, usual class: inhibitors; also: potency is read from the fitted curve at half-maximal effect
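Infectious HCV cell culture screen: compound-treated cells (1,000/well, pre-plated 4 h) are infected with HCVcc-Cre at roughly 0.5 moi and grown 44 h. Infection is quantified by luciferase signal after 15 min substrate incubation at room temperature.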
Giardia growth – inhibitors of Giardia lamblia growth; Potency, µM (titrated, usually from 57.5 µM), for inactives: at the highest dose activity change, negative = inhibition, usual class: inhibitors; Giardia lamblia trophozoite growth inhibition; 5% of 1,500 active; shares compounds with Giardia FBPA inh-1;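 also: potency is read from the fitted curve at half-maximal effect; trophozoites exposed to compound for 48 h at 37 °C; nearly all actives have a fitted effect of over 70% in size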
Mammalian tox – counter-screen for Giardia aldolase inhibitors: mammalian cell toxicity; shares compounds with Giardia FBPA inh-1; mammalian cell viability counter-screen, qHTS; Potency, µM (titrated, usually from 57.5 µM), without a hit: top-dose viability change, negative = toxicity, usual class: inhibitors; 4% of 1,500 active; AID 2786;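 also: Chinese hamster ovary cells used as mammalian cytotoxicity surrogate; viability measured as cellular ATP by luminescence; potency is read from the fitted curve at half-maximal effect; compound exposure lasted 48 h before reading; nearly all actives have a fitted effect of over 60% in size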
Giardia FBPA inh-2 – confirmation of Giardia fructose-bisphosphate aldolase inhibitors; Potency, µM (top dose mostly 57.5 µM), inactives show at the top dose activity change, negative = inhibition, hits mostly inhibitors; shares compounds with Giardia FBPA inh-1; 5% of 1,500 active; AID 2787; purified Giardia aldolase enzyme activity, qHTS; also: potency is read from the fitted curve at half-maximal effect; nearly all actives have a fitted effect of over 45% in size
Rabbit aldolase – rabbit FBP aldolase inhibition by Giardia aldolase hits; shares compounds with Giardia FBPA inh-1; Rabbit muscle FBPA enzyme inhibition, selectivity counter-screen; Potency, µM (doses to about 57.5 µM), for inactives: at the highest dose activity, negative = inhibition, hits mostly inhibitors; 4% of 1,500 active; AID 2794; also: potency is read from the fitted curve at half-maximal effect; nearly all actives have a fitted effect of over 60% in size
Target sequence (P00883 whole entry, looked up): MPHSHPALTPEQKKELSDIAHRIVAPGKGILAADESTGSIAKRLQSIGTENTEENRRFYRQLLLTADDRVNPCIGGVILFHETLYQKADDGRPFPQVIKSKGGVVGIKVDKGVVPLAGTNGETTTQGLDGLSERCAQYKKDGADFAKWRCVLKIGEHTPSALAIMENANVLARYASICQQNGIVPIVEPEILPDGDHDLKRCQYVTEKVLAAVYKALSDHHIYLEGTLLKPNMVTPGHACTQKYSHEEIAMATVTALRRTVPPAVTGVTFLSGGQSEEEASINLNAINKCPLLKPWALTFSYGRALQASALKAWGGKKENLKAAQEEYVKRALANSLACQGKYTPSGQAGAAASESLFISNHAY
GAPDH counter – GAPDH inhibition flagged for Giardia aldolase hits | AID 2795 | shares compounds with Giardia FBPA inh-1 | Potency, µM (doses to about 57.5 µM), inactives show at the highest dose activity change, negative = inhibition, usual class: inhibitors | 6% of 1,500 active | GAPDH coupling enzyme counterscreen, biochemical, qHTS; also: potency is read from the fitted curve at half-maximal effect; nearly all actives have a fitted effect of over 55% in size
* hit, by the source's call; i = inactive; u = inconclusive; x = no result shown; [ ] = remark or other dose. Compounds with a hit are over-represented: about 7.5% of the library has one in this group of screens. Unless noted, calls follow the shape of the dose curve; as a rule, active = well fitted curve in the direction sought with a large enough effect; inconclusive = small, poorly fitted or top-dose-only effect, or another doubt; inactive = no such curve, though single readings can be large; an effect the other way counts as inactive or inconclusive. % is scaled to controls: 0 for no effect and ±100 for the full control effect.

SMILES	HCMV inh	VACV mCherry inh	VACV Venus inh	FMDV antiviral	Giardia FBPA inh-1	HCV inhibitor	Giardia growth	Mammalian tox	Giardia FBPA inh-2	Rabbit aldolase	GAPDH counter
CC(=O)NCC(=O)NCC1Cc2cc(C)cc(-c3ccccn3)c2O1 (centres undefined)	x	4.7%	4.3%	-5.1%	x	x	x	x	x	x	x
Nc1ccccc1-c1nnn(CC(=O)Nc2ccc3c(c2)OCCO3)n1	-4.5	x	x	0.8%	x	4.8%	x	x	x	x	x
COc1ccccc1-c1cnn2c(NCc3ccccc3)cc(C)nc12	119.6	x	x	33.0%	10.0%	u	x	x	x	x	x
CN1CCN(c2ncncc2-c2ccccc2Cl)CC1	x	x	x	-13.2%	-8.3%	x	x	x	x	x	x
O=C(c1n[nH]c2c1CCCC2)N1CCOc2ccc(C(O)C(c3ccccc3)c3ccccc3)cc2C1 (centres undefined)	x	-16.2%	-15.5%	-24.4%	x	x	x	x	x	x	x
COc1ccc(NC(=S)NC(=O)c2cccnc2)cc1	6.9	i	-7.2%	26.1%	7.94µM*	10.1%	22.4µM*	5.4%	6.2%	4.4%	3.6%
C/C(=N/NC(=O)CC1N=C(Cc2ccccc2)NNC1=O)c1cccnc1 (centres undefined)	-29.5	-0.3%	6.3%	-19.0%	4.6%	8.5%	x	x	x	x	x
CCOc1ccc2nc(N3CCN(C(=O)c4ccco4)CC3)sc2c1	23.2	-14.2%	-19.4%	5.1%	x	x	x	x	x	x	x
Cn1cccc1/C=N/NC(=O)Cc1ccccc1	21.7	-13.7%	-8.3%	23.0%	1.7%	-6.9%	x	x	x	x	x
CCOC(=O)N1CCN(CCC(=O)Nc2cc([N+](=O)[O-])ccc2OC)CC1	-4.2	-7.8%	-3.8%	u	6.1%	-6.1%	x	x	x	x	x
CCOC1C(=O)NC(=O)N1Cc1ccccc1 (centres undefined)	5.4	-25.3%	-4.9%	-5.7%	28.2µM*	1.0%	11.5%	-7.0%	12.7%	10.2%	4.7%
CC1(C)OC2C(CO)OC(n3cnc4c(=S)nc(N)[nH]c43)C2O1 (centres undefined)	x	-7.4%	-9.3%	-10.9%	x	x	x	x	x	x	x
COc1ccccc1N(C)S(=O)(=O)c1ccc(Cl)c(C(=O)NC2=NCCS2)c1	u	-1.0%	-9.5%	-21.4%	0.3%	-6.8%	x	x	x	x	x
CC(=O)N1CCC(N(CCN2CCOCC2)C(=S)Nc2ccc(C)cc2)CC1	-9.1	-21.6%	12.4%	5.8%	7.06µM*	5.0%	-19.2%[38.3 µM]	-13.1%	1.9%	11.8%	5.1%
O=C(NC(=S)N1CCN(c2ccc(O)cc2)CC1)c1cccs1	-20.4	x	x	34.2%	12.6µM*	1.5%	14.5%	14.4%	-19.3%	-1.7%	18.7%
Fc1ccc(-c2cc(C(F)(F)F)nc(-n3cc(Cl)cn3)n2)cc1	u	x	x	0.0%	-4.5%	u	x	x	x	x	x
Cc1cccc(C(=O)Nc2nnc(C3=COCCO3)o2)c1	-15.8	i	-15.0%	11.2%	17.7µM*	9.1%	u	-0.6%	-4.1%	-5.1%	-0.2%
O=C(NC1CCc2ccccc21)c1cc(COc2ccc(F)cc2Cl)on1 (centres undefined)	-20.1	x	x	30.1%	-1.7%	7.1%	x	x	x	x	x
CC(C)N1CCC(=NNc2ccc(S(=O)(=O)N3CCOCC3)cc2[N+](=O)[O-])CC1	u	-8.8%	-9.7%	-6.5%	0.7%	3.1%	x	x	x	x	x
CC(C(=O)c1ccccc1)N1C(=O)c2ccccc2C1=O (centres undefined)	-25.8	i	-7.7%	0.9%	-2.3%	1.3%	x	x	x	x	x
CN1C(=O)/C(=C2\SC(=S)N(NC(=O)c3cccnc3)C2=O)c2ccccc21	105.8	x	x	-4.2%	7.08µM*	14.5%	11.2µM*	7.2%	-2.9%	5.6%	-4.2%
O=C(NC(=S)Nc1ccccc1Br)c1cccnc1	-3.8	x	x	0.0%	6.31µM*	-8.0%	u	-9.4%	-6.6%	4.6%	-1.1%
CCN(C(=O)Cn1c(C(=O)OC)cc2oc3ccccc3c21)c1cccc(C)c1	-16.5	-14.1%	2.6%	u	x	x	x	x	x	x	x
O=C(CCSc1ccccc1)Nc1nnc(-c2cccs2)o1	17.1	i	-10.9%	-11.1%	15.8µM*	2.3%	-13.3%[10.4 µM]	-13.8%	3.2%	4.7%	5.9%
O=C(NC(=S)Nc1cccnc1Cl)c1ccc(Cl)cc1	74.2	i	-4.8%	35.5%	12.6µM*	6.2%	-21.1%	-5.3%	1.6%	3.8%	-0.6%
SMILES	HCMV inh	VACV mCherry inh	VACV Venus inh	FMDV antiviral	Giardia FBPA inh-1	HCV inhibitor	Giardia growth	Mammalian tox	Giardia FBPA inh-2	Rabbit aldolase	GAPDH counter
COc1ccc(/C=N/NC2=NS(=O)(=O)c3ccccc32)cc1OC(C)=O	2.6	-14.2%	-4.7%	7.5%	3.55µM*	21.8%	12.0%[38.3 µM]	-3.6%	u	6.6%	2.6%
NC(=S)NN=C1C2CC3CC(C2)CC1C3	u	u	u	-2.5%	17.7µM*	-6.0%	11.0%	6.5%	-1.6%	14.7%	5.6%
COCC(=O)OC/C(O)=C(\C#N)c1nc2ccccc2[nH]1	-99.2*	16.7%	-16.5%	u	15.8µM*	-15.2%	10.3%[10.4 µM]	u	-0.5%	-0.6%	1.2%
COc1cc(C(=O)NCc2ccc3c(c2)CCN3C(=O)c2ccc(Cl)cc2)cc(OC)c1OC	-26.4	u	-15.2%	u	x	x	x	x	x	x	x
CCCn1cnc2c(=S)nc(N)[nH]c21	-23.8	x	x	-9.3%	4.46µM*	41.3%	1.5%[38.3 µM]	-1.6%	u	1.7%	-14.6%
CCCn1c(C(C)NS(=O)(=O)c2ccccc2)n[nH]c1=S (centres undefined)	0.0	x	x	-21.8%	10µM*	-0.6%	72.6%	12.1%	-1.0%	-0.7%	6.0%
Cc1ccc(Nc2cc(C)nn2-c2nc(C)cc(=O)[nH]2)cc1	x	2.24µM*	u	3.55µM*	-27.8%	u	u	2.91µM*	-4.1%	-14.1%	-26.5%
Cc1cccc(-n2c(C)cc(C(=O)C(=O)Nc3nncs3)c2C)c1	0.7	-4.4%	0.7%	5.3%	x	x	x	x	x	x	x
O=C(C1CCCN(Cc2ccccc2[N+](=O)[O-])C1)N1CCCC1 (centres undefined)	35.3	i	-4.5%	5.0%	28.2µM*	6.3%	u	2.8%	5.2%	4.2%	-0.6%
Cc1ccc(CNc2cc(-c3nn4c(C)nnc4s3)ccc2C)s1	89.1	i	-4.4%	-20.7%	3.8%	u	x	x	x	x	x
